For 19 compounds, outcome and Potency results are on record in PubChem BioAssay (NCATS).

Records with an inconclusive call do not appear. Entries that show only a call come without a potency. The source made the active and inactive calls. The call rests on the fitted dose curve; in most records, active means well fitted curve in the direction sought with a large enough effect; inconclusive means small, poorly fitted or top-dose-only effect, or another doubt; inactive means no such curve, though single readings can be large; an effect the other way counts as inactive or inconclusive.

System in the first test: not listed separately
The experiment in a line: qHTS for small molecule inhibitors of Yes1 kinase: Counter Assay (AID 686950).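 Further: no kinase present so only ADP-Glo detection of a fixed ADP amount is tested; luminescence from ADP-Glo reporting ADP in a fixed ATP and ADP mixture.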 The conditions noted are these: series mostly up to 76.9 µM. The essentials: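 Enzyme-free detection counter-screen: compounds preincubated 20 min in buffer, then 0.08 mM ATP plus 0.02 mM ADP added for 60 min at room temperature; ADP-Glo luminescence. Buffer 50 mM Tris pH 7.5, 10 mM MgCl2, 150 mM NaCl; normalized to ATP+ADP and ATP-only controls.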
On to `Cc1cc(SCc2sc(-c3ccc(C(F)(F)F)c(F)c3)nc2C)ccc1OCC(=O)O`, for which the call was inactive.
Still for that read-out and setting: as for `COC[C@H]1OC(=O)c2coc3c2[C@@]1(C)C1=C(C3=O)C2CCC(=O)[C@@]2(C)C[C@H]1OC(C)=O` (stereo not given in full), the entry is “inactive”.
On the same count and under the same terms, as for `CCCCC/C=C\C/C=C\C/C=C\C/C=C\CCCC(=O)NC1CC1`, the entry is “inactive”.
On the same count and under the same terms, as for `Cn1cc(C2=C(c3cn(C4CCN(Cc5ccccn5)CC4)c4ccccc34)C(=O)NC2=O)c2ccccc21`, the entry is “inactive”; as for `CC1=C2C[C@@H]3[C@@H](CC=C4C[C@@H](O)CC[C@@]43C)[C@@H]2CC[C@]12O[C@H]1C[C@H](C)CN[C@H]1[C@H]2C`, “inactive”; as for `CN(C)CCN(C)CCc1ccc(Cl)c(Cl)c1`, “inactive”.
Regarding `COC1(CS(=O)c2ccccc2)CCN(CCc2c[nH]c3ccc(F)cc23)CC1` (stereo not given), the compound was classed as inactive.
Same read-out and setting: for `C[C@]12CCC(=O)C(O)=C1CC[C@@H]1[C@@H]2CC[C@]2(C)C(=O)CC[C@@H]12` the value was “inactive”; for `Cc1sc2c(c1C)C(c1ccc(Cl)cc1)=N[C@@H](CC(=O)OC(C)(C)C)c1nnc(C)n1-2`, “inactive”; for `Cn1c(CCCC(=O)O)nc2cc(N(CCCl)CCCl)ccc21`, “inactive”.
Still for that read-out and setting: as for `C[C@@H]1[C@@H](CC(C[C@H]2O[C@@H]3O[C@]4(C)CC[C@@H]5[C@H](C)CC[C@@H]([C@H]2C)[C@@]35OO4)C[S+](=O)([O-])c2ccc(COC(=O)N(C)C)cc2)O[C@@H]2O[C@]3(C)CC[C@H]4[C@H](C)CC[C@@H]1[C@@]24OO3` (stereo not given in full), the entry is “inactive”.
`C[C@@H]1[C@@H](C(=O)C[C@H]2O[C@@H]3O[C@]4(C)CC[C@@H]5[C@H](C)CC[C@@H]([C@H]2C)[C@@]35OO4)O[C@@H]2O[C@]3(C)CC[C@H]4[C@H](C)CC[C@@H]1[C@@]24OO3`: the result was inactive.

The next test deals with Arylsulfatase A (Homo sapiens) (UniProt P15289). In words: qHTS screen for enhancers of Arylsulfatase A (ASA1): LOPAC Validation Assay (AID 720538). Conditions: ASA enzyme activity, LOPAC qHTS enhancer assay; series mostly up to 57.5 µM. The essentials: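 First, ASA-I179S fibroblasts from an MLD patient adhered for 6 hrs. Next, compounds were added for 48h. Then pNCS substrate (0.5mM final) with lysis buffer reacted 14h at room temperature before NaOH stop and fluorescence measurement.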
Chain of Arylsulfatase A (Homo sapiens) (P15289 whole entry, looked up): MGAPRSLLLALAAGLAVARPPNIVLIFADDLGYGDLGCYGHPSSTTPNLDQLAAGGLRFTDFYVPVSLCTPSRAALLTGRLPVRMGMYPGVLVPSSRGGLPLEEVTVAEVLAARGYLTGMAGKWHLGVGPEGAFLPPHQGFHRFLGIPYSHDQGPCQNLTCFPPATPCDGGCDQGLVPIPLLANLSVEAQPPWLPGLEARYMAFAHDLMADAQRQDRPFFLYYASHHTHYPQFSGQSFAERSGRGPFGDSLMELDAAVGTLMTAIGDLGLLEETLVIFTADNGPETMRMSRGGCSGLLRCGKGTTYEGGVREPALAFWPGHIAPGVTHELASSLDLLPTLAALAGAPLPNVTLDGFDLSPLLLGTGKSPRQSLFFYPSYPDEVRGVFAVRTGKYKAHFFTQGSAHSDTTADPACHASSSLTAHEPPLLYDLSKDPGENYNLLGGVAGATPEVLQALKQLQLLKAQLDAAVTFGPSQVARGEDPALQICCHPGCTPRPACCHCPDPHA
In general terms: In qHTS, concentration-response curves come from the screen itself.
As for `COC[C@H]1OC(=O)c2coc3c2[C@@]1(C)C1=C(C3=O)C2CCC(=O)[C@@]2(C)C[C@H]1OC(C)=O` (stereo not given in full), the Potency result is “inactive”.
Same read-out and setting: as for `Nc1ccncc1`, the entry is “inactive”; as for `C[C@]12CCC(=O)C(O)=C1CC[C@@H]1[C@@H]2CC[C@]2(C)C(=O)CC[C@@H]12`, “inactive”.
The same measure, in the same setting: as for `CCCC(C)(COC(N)=O)COC(=O)NC(C)C` (stereo not given), the entry is “inactive”; as for `O=c1[nH]c2ccccc2n1C1CCN(CCCC(c2ccc(F)cc2)c2ccc(F)cc2)CC1`, “inactive”; as for `C=C(C)[C@H]1Cc2c(ccc3c2O[C@@H]2COc4cc(OC)c(OC)cc4[C@@H]2C3=O)O1`, “inactive”.
Still for that read-out and setting: for `CNCC(O)c1ccc(O)cc1` (stereo not given) the value was “inactive”; for `C[C@@H]1O[C@@H](O[C@H]2C[C@@H](O)[C@]3(CO)[C@H]4[C@H](O)C[C@]5(C)[C@@H](C6=CC(=O)OC6)CC[C@]5(O)[C@@H]4CC[C@]3(O)C2)[C@H](O)[C@H](O)[C@H]1O`, “inactive”.
Consider `NCC(O)c1ccc(O)cc1` (stereo not given), for which the Potency result is “inactive”.

System in a further test: not listed separately
In words: qHTS for compounds that reverse cellular toxicity of Amyloid beta (A-beta) peptide in yeast: LOPAC Validation Assay (AID 720559). The conditions noted are these: yeast expressing A-beta; series mostly up to 46.1 µM. The essentials:
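Activity is expressed relative to DMSO and an equimolar ferric chloride/clioquinol mix. Compounds were pinned into medium with A-beta-expressing yeast, grown 48 hr at 30 C, then read by absorbance at 600 nm.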
Turning to `COC[C@H]1OC(=O)c2coc3c2[C@@]1(C)C1=C(C3=O)C2CCC(=O)[C@@]2(C)C[C@H]1OC(C)=O` (stereo not given in full), the outcome was inactive.
As for `Nc1ccncc1`, the compound was called inactive.
Same read-out and setting: for `C[C@]12CCC(=O)C(O)=C1CC[C@@H]1[C@@H]2CC[C@]2(C)C(=O)CC[C@@H]12` the value was “inactive”; for `CCCC(C)(COC(N)=O)COC(=O)NC(C)C` (stereo not given), “inactive”.
For `C=C(C)[C@H]1Cc2c(ccc3c2O[C@@H]2COc4cc(OC)c(OC)cc4[C@@H]2C3=O)O1`, the call was inactive.
Still for that read-out and setting: as for `CNCC(O)c1ccc(O)cc1` (stereo not given), the entry is “inactive”; as for `C[C@@H]1O[C@@H](O[C@H]2C[C@@H](O)[C@]3(CO)[C@H]4[C@H](O)C[C@]5(C)[C@@H](C6=CC(=O)OC6)CC[C@]5(O)[C@@H]4CC[C@]3(O)C2)[C@H](O)[C@H](O)[C@H]1O`, “inactive”.
As to `NCC(O)c1ccc(O)cc1` (stereo not given), the outcome was inactive.

System in another test: not listed separately
In words: qHTS for Activators of Parkin Expression: LOPAC Validation Assay (NLuc Reporter) (AID 720572). The conditions noted are these: Parkin promoter NanoLuc reporter cells, luminescence, percent of positive control, DMSO as zero; series mostly up to 46.1 µM. The essentials:
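Neuronal cells with a Parkin promoter-driven FLuc/NLuc coincidence reporter were treated 24 h at 37 C in 7-point dose response (LOPAC). NLuc luminescence read after FLuc; signals normalized to DMSO and positive control (100%).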
`COC[C@H]1OC(=O)c2coc3c2[C@@]1(C)C1=C(C3=O)C2CCC(=O)[C@@]2(C)C[C@H]1OC(C)=O` (stereo not given in full): the compound was called inactive.
On the same count and under the same terms, for `Nc1ccncc1` the value was “inactive”; for `C[C@]12CCC(=O)C(O)=C1CC[C@@H]1[C@@H]2CC[C@]2(C)C(=O)CC[C@@H]12`, “inactive”; for `CCCC(C)(COC(N)=O)COC(=O)NC(C)C` (stereo not given), “inactive”.
On the same count and under the same terms, for `C=C(C)[C@H]1Cc2c(ccc3c2O[C@@H]2COc4cc(OC)c(OC)cc4[C@@H]2C3=O)O1` the value was “inactive”.
With `CNCC(O)c1ccc(O)cc1` (stereo not given), the call was inactive.
Same read-out and setting: for `C[C@@H]1O[C@@H](O[C@H]2C[C@@H](O)[C@]3(CO)[C@H]4[C@H](O)C[C@]5(C)[C@@H](C6=CC(=O)OC6)CC[C@]5(O)[C@@H]4CC[C@]3(O)C2)[C@H](O)[C@H](O)[C@H]1O` the value was “inactive”; for `NCC(O)c1ccc(O)cc1` (stereo not given), “inactive”.

System in the next test: not listed separately
In words: qHTS for Activators of Parkin Expression: LOPAC Validation Assay (FLuc Reporter) (AID 720573). Conditions: Cell line, PRKN promoter firefly luciferase reporter, vehicle wells = 0, positive control = 100%; series mostly up to 46.1 µM. The essentials: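 A neuronal cell line harbouring FLuc and NLuc reporters behind the Parkin promoter was exposed to compounds for 24 h. Firefly luciferase signal, measured after 10 min with detection reagent, was scaled to DMSO and positive-control wells.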
Consider `COC[C@H]1OC(=O)c2coc3c2[C@@]1(C)C1=C(C3=O)C2CCC(=O)[C@@]2(C)C[C@H]1OC(C)=O` (stereo not given in full), for which the call was inactive.
On the same count and under the same terms, as for `Nc1ccncc1`, the entry is “inactive”; as for `C[C@]12CCC(=O)C(O)=C1CC[C@@H]1[C@@H]2CC[C@]2(C)C(=O)CC[C@@H]12`, “inactive”; as for `CCCC(C)(COC(N)=O)COC(=O)NC(C)C` (stereo not given), “inactive”.
The same measure, in the same setting: as for `C=C(C)[C@H]1Cc2c(ccc3c2O[C@@H]2COc4cc(OC)c(OC)cc4[C@@H]2C3=O)O1`, the entry is “inactive”; as for `CNCC(O)c1ccc(O)cc1` (stereo not given), “inactive”; as for `C[C@@H]1O[C@@H](O[C@H]2C[C@@H](O)[C@]3(CO)[C@H]4[C@H](O)C[C@]5(C)[C@@H](C6=CC(=O)OC6)CC[C@]5(O)[C@@H]4CC[C@]3(O)C2)[C@H](O)[C@H](O)[C@H]1O`, “inactive”.
On the same count and under the same terms, for `NCC(O)c1ccc(O)cc1` (stereo not given) the value was “inactive”.
